We go through nine compounds from PubChem BioAssay (EPA / NIEHS).

A short description of experiment [1]: Tanguay_ZF_120hpf_YSE_legacy: (Legacy) Oregon State University Tanguay Lab 120 Hour Post-fertilization zebrafish Assay for Yolk Sac Edema (AID 2283634).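 On AC50: actives raise the incidence of yolk sac edema above the DMSO baseline.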 The method in brief: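 Dechorionate (pronase, 4 hpf) → place one 6 hpf embryo per well → static compound exposure, sealed and foil-covered, 28C, to 120 hpf → record yolk sac edema as present or absent. Final DMSO 0.64%.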

Experiment [2] can be described thus: Tanguay_ZF_120hpf_AXIS_legacy: (Legacy) Oregon State University Tanguay Lab 120 Hour Post-fertilization zebrafish Assay for Body Axis Malformation (AID 2283635).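 On AC50: potency for an increased fraction of larvae scored with body axis malformation.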 The essentials:
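Chorion is removed with pronase at 4 hpf, then single 6 hpf embryos are dosed (final DMSO 0.64%) and held statically at 28C in sealed, foil-covered plates. At 120 hpf body axis malformation is recorded as present or absent.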

A short description of experiment [3]: Tanguay_ZF_120hpf_EYE_legacy: (Legacy) Oregon State University Tanguay Lab 120 Hour Post-fertilization zebrafish Assay for Eye Malformation (AID 2283636). The essentials:
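5D wild-type embryos, pronase-dechorionated at 4 hpf; static exposure 6–120 hpf, 28C, dark; DMSO 0.64% final; 5uM trimethyltin chloride positive control. Binary eye-defect scoring at 120 hpf; dead embryos not scored.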

Experiment [4] in a line: Tanguay_ZF_120hpf_SNOU_legacy: (Legacy) Oregon State University Tanguay Lab 120 Hour Post-fertilization zebrafish Assay for Snout Malformation (AID 2283637). The essentials:
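Binary brightfield scoring of snout malformation at 120 hpf. Dechorionated 5D wild-type embryos, one per well, static exposure from 6 hpf at 28C, sealed and dark; final DMSO 0.64% (vol/vol), DMSO as baseline; 5uM trimethyltin chloride positive control.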

The nature of experiment [5]: Tanguay_ZF_120hpf_JAW_legacy: (Legacy) Oregon State University Tanguay Lab 120 Hour Post-fertilization zebrafish Assay for Jaw Malformation (AID 2283638).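 On AC50: active means more embryos with jaw malformation than DMSO controls.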 The method in brief: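 Steps: dechorionate 4 hpf embryos (pronase); plate 1/well at 6 hpf; add test chemical, 0.64% DMSO final; seal, cover, hold at 28C statically to 120 hpf; score jaw defect presence/absence microscopically. Dead embryos not scored.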

Experiment [6] in a line: Tanguay_ZF_120hpf_OTIC_legacy: (Legacy) Oregon State University Tanguay Lab 120 Hour Post-fertilization zebrafish Assay for Otic Vesicle Malformation (AID 2283639). The essentials:
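Wild-type zebrafish larvae, whole-embryo exposure from early stage to 120 hpf at 28C. Binary brightfield scoring of otic vesicle morphology, fitted in the positive direction against the DMSO baseline.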

The nature of experiment [7]: Tanguay_ZF_120hpf_PE_legacy: (Legacy) Oregon State University Tanguay Lab 120 Hour Post-fertilization zebrafish Assay for Pericardial Edema (AID 2283640).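 On AC50: potency for increased incidence of pericardial edema versus DMSO baseline.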 The method in brief: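 Embryos from wild-type 5D adults were staged, then dosed in 0.64% DMSO. They were kept sealed in the dark at 28C until 120 hpf. Pericardial edema was then recorded as present or absent.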
The nature of experiment [8]: Tanguay_ZF_120hpf_BRAI_legacy: (Legacy) Oregon State University Tanguay Lab 120 Hour Post-fertilization zebrafish Assay for Brain Malformation (AID 2283641). The essentials: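 Wild-type 5D larvae, static waterborne exposure to 120 hpf, 28C, 0.64% v/v DMSO. Brightfield scoring of brain defects, binary; dead embryos excluded. Positive ctrl 5uM trimethyltin chloride.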

Experiment [9] can be described thus: Tanguay_ZF_120hpf_PFIN_legacy: (Legacy) Oregon State University Tanguay Lab 120 Hour Post-fertilization zebrafish Assay for Pectoral Fin Malformation (AID 2283648).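 Further: each larva judged yes or no for fin defect by brightfield with dead larvae skipped.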 The method in brief:
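Binary pectoral fin malformation call at 120 hpf by brightfield microscopy; 5D wild-type zebrafish, chorion removed at 4 hpf, one embryo per well from 6 hpf, static exposure at 28C; DMSO (0.64% final) as baseline.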

A short description of experiment [10]: Tanguay_ZF_120hpf_CFIN_legacy: (Legacy) Oregon State University Tanguay Lab 120 Hour Post-fertilization zebrafish Assay for Caudal Fin Malformation (AID 2283649). The method in brief: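 Binary presence or absence of caudal fin malformation at 120 hpf, read by brightfield microscopy, with DMSO as baseline. Larvae came from 5D wild-type embryos exposed statically from 6 hpf at 28C after pronase dechorionation.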

Experiment [11] is described as follows: Tanguay_ZF_120hpf_PIG_legacy: (Legacy) Oregon State University Tanguay Lab 120 Hour Post-fertilization zebrafish Assay for Pigmentation Malformation (AID 2283650). The method in brief: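 Brightfield scoring of pigmentation malformation at 120 hpf, recorded as binary present/absent per larva. Exposure: dechorionated 5D wild-type embryos, one per well, static from 6 hpf at 28C, final DMSO 0.64% (vol/vol). Dead embryos not scored.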

A short description of experiment [12]: Tanguay_ZF_120hpf_CIRC_legacy: (Legacy) Oregon State University Tanguay Lab 120 Hour Post-fertilization zebrafish Assay for Circulatory Malformation (AID 2283651). The method in brief:
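Binary circulatory-malformation call at 120 hpf via brightfield imaging, relative to DMSO controls. Embryos (5D strain, chorion removed) received static, light-shielded exposure at 28C.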

Experiment [13] can be described thus: Tanguay_ZF_120hpf_TRUN_legacy: (Legacy) Oregon State University Tanguay Lab 120 Hour Post-fertilization zebrafish Assay for Truncated Body (AID 2283655). The method in brief:
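Truncated body is recorded as a binary endpoint at 120 hpf by brightfield imaging of wild-type 5D larvae. Exposure runs statically from 6 hpf at 28C with 0.64% DMSO; embryos dying earlier are not scored.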

Experiment [14] is described as follows: Tanguay_ZF_120hpf_SWIM_legacy: (Legacy) Oregon State University Tanguay Lab 120 Hour Post-fertilization zebrafish Assay for Swim Bladder Malformation (AID 2283654).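 Further: swim bladder malformation in each larva scored yes or no under brightfield.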 The method in brief: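 Tropical 5D embryos dechorionated at 4 hpf; 1 embryo/well from 6 hpf; static, sealed, dark exposure at 28C until 120 hpf; final DMSO 0.64%; 5uM trimethyltin chloride positive control; swim bladder defect recorded yes/no; dead embryos not scored.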

A short description of experiment [15]: Tanguay_ZF_120hpf_NC_legacy: (Legacy) Oregon State University Tanguay Lab 120 Hour Post-fertilization zebrafish Assay for Notochord and Tail Malformation (AID 2283656). The method in brief:
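Binary notochord-distortion calls, made by brightfield inspection, form the read-out; activity is fitted in the positive direction against DMSO. Exposure ran statically from 6 to 120 hpf at 28C with 0.64% DMSO.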

Read-out in experiment [16]: solute carrier (SLC22A6), SLC22A6 (gene 9356)
Put plainly: LTEA_HepaRG_SLC22A6: Life Technologies and Expression Analysis (LTEA) Assay for solute carrier (SLC22A6) using HepaRG (AID 2283653; active means hit-call score of the fitted dose curve at least 0.9, where 1 is the maximum; inactive means score below 0.9). Particulars: mRNA level, 48 h; actives raise or lower the signal. The essentials:
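Read-out is SLC22A6 transcript level by qRT-PCR, normalised to three housekeeping genes and fitted for gain or loss relative to 0.5% DMSO vehicle. Human HepaRG cells received chemicals at up to 100 uM for 48 h.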

Read-out in experiment [17]: solute carrier (SLC10A1), SLC10A1 (gene 6554)
The experiment in a line: LTEA_HepaRG_SLC10A1: Life Technologies and Expression Analysis (LTEA) Assay for solute carrier (SLC10A1) using HepaRG (AID 2283657; active means hit-call score of the fitted dose curve at least 0.9, where 1 is the maximum; inactive means score below 0.9). Particulars: mRNA level, 48 h; actives raise or lower the signal. The essentials:
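HepaRG, 48 h exposure, 8-pt half-log curve from 100 uM in 0.5% DMSO, duplicates. Read-out: TaqMan qRT-PCR of SLC10A1 mRNA, normalized to three housekeeping genes. Gain/loss fit vs DMSO baseline.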

Read-out in experiment [18]: matrix metalloproteinase-1 (MMP1), MMP1 (gene 4312)
The experiment in a line: LTEA_HepaRG_MMP1: Life Technologies and Expression Analysis (LTEA) Assay for matrix metalloproteinase-1 (MMP1) using HepaRG (AID 2283658; active means hit-call score of the fitted dose curve at least 0.9, where 1 is the maximum; inactive means score below 0.9). Particulars: mRNA level, 48 h; actives raise or lower the signal. The method in brief: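 HepaRG, ~100,000 cells/well, 48 h pre-culture; serum-free induction medium; test chemical 8 conc (max 100 uM, half-log), duplicate, 48 h; 0.5% DMSO; qRT-PCR MMP1, housekeeping-normalized; gain/loss fit vs DMSO.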

A short description of experiment [19]: Tanguay_ZF_120hpf_SOMI_legacy: (Legacy) Oregon State University Tanguay Lab 120 Hour Post-fertilization zebrafish Assay for Somite Malformation (AID 2283647). The method in brief:
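Read-out: presence or absence of somite malformation in 120 hpf larvae, gain-of-signal relative to DMSO baseline. Embryos lacked chorion (pronase, 4 hpf) and were exposed statically from 6 hpf at 28C; dead larvae not scored.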

Results filed as inconclusive are left out. Calls of active or inactive are those of the source. How the source made its calls, unless noted: active means hit-call score of the fitted dose curve at least 0.9, where 1 is the maximum; inconclusive means response in the unintended direction; inactive means score below 0.9.

For the compound `CSC1=N[C@@](C)(c2ccccc2)C(=O)N1Nc1ccccc1`, the AC50 in experiment [1] was 3.52 µM (active); in experiment [7] it was 2.63 µM (active). The compound was classed as inactive in [2], in [3], in [4], in experiment [5], in experiment [6] and in experiment [8]. The compound was classed as inactive in experiment [9], in [10], in experiment [11], in experiment [12] and in experiment [13].

On to `FC(F)C(F)(F)OCC(Cn1cncn1)c1ccc(Cl)cc1Cl` (stereo not drawn), for which the AC50 in experiment [1] was 43.2 µM (active); in experiment [2], 15.7 µM (active); in experiment [3] it was 47.5 µM (active); in experiment [4], 47 µM (active); in experiment [5], 11.7 µM (active); in experiment [6] it was 47 µM (active). The AC50 in [7] was 26.1 µM (active); in experiment [8], 13.7 µM (active); in [9], 46.6 µM (active); in [10] it was 49.2 µM (active); in experiment [11], 49.6 µM (active); in [12] it was 17.2 µM (active). For the same compound, the results for the AC50 in experiment [14] and in experiment [13] were 18.2 µM (active) and 49.6 µM (active), respectively. Besides, the compound was called inactive in experiment [15].

Regarding `CCOP(=S)(OCC)SCCSCC`, the compound was called inactive in experiment [1], in experiment [2], in experiment [3], in experiment [4], in experiment [5] and in experiment [6]. Moreover, the outcome in experiment [7], in [8], in experiment [9], in experiment [10], in experiment [12] and in experiment [13] was inactive.

In the case of `O=c1ccc(=O)[nH][nH]1`, the AC50 was 25.4 µM (active) in experiment [1], 51.7 µM (active) in experiment [2] and 41.6 µM (active) in experiment [15]. In addition, the compound was called inactive in experiment [3], in experiment [5], in experiment [6], in [7], in experiment [8] and in experiment [9]. For the same compound, the compound was called inactive in experiment [10], in experiment [11] and in experiment [13].

In the case of `CCOC(=O)CC(SP(=O)(OC)OC)C(=O)OCC` (stereo not drawn), the call in experiment [1], in [4], in [5], in [6], in experiment [7] and in [8] was inactive. Also, the compound was classed as inactive in experiment [9], in [10], in [11], in [12], in experiment [16] and in [13]. In addition, the compound was classed as inactive in experiment [15] and in experiment [18]. In addition, the values for the AC50 in [2] and in [17] were 16.5 µM (active) and 10.1 µM (active), respectively.

With `COc1cc(OC)nc(Sc2cccc(Cl)c2C(=O)O)n1`, the outcome in experiment [1], in [2], in experiment [3], in [4], in experiment [5] and in experiment [6] was inactive. Further, the compound was called inactive in experiment [7], in [8], in experiment [9], in experiment [10], in experiment [11] and in [12]. For the same compound, in experiment [13], the outcome was inactive.

Consider `CNC(=O)ON=C(C)SC`, for which the result in experiment [1], in experiment [4], in experiment [6], in [7], in [8] and in experiment [9] was inactive. Moreover, the compound was classed as inactive in [10], in experiment [11], in experiment [12], in [14] and in experiment [13]. Moreover, the values for the half-maximal activity concentration (AC50) in [2] and in [5] were 10.1 µM (active) and 39.5 µM (active), respectively.

For `COP(=O)(NC(C)=O)SC` (stereo not drawn), the outcome in [1], in [2], in experiment [4], in experiment [5], in experiment [6] and in [7] was inactive. Further, the compound was classed as inactive in experiment [8], in [19], in [9], in [10], in experiment [11] and in experiment [12]. Further, the compound was classed as inactive in [13].

For the compound `COP(=O)(OC)OC(Br)C(Cl)(Cl)Br` (stereo not drawn), the outcome in experiment [1], in experiment [2], in [3], in experiment [4], in experiment [5] and in experiment [6] was inactive. Moreover, the call in experiment [7], in experiment [8], in [9], in experiment [12] and in [13] was inactive.

A word on the AC50: it is the midpoint of the concentration-response curve, whichever way the signal moves.
